In the library only some 9.4% were active in any assay of this set; here they are far more common.
Rab9 prom act: activators of Rab9 promoter; AID 485297; Huh7 Rab9 promoter-luciferase reporter, luminescence, 24 h; hit rate 2.8% among 320,000; Potency, µM (top dose mostly 9.22 µM), for the others: top-dose activation, negative = inhibition, hits mostly activators; further: % of control where 0% means no effect; nearly all actives have a fitted effect of over 60% in size
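Huh7 reporter line, Rab9 promoter upstream of luciferase. Compound exposure 24 h at 37 °C in reduced-serum medium with 10% FBS. Read-out: luminescence.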
SMN2 splice up: increases expression of the SMN2 splice variant; Potency, µM (doses to about 46.1 µM), inactives show top-dose activity change, positive = activation, actives largely listed as activators; hit rate 2.8% among 210,000; HEK293 SMN2-luciferase splicing reporter, luminescence, 30-36 h; further: % of control where 0% means no effect; nearly all actives have a fitted effect of over 55% in size
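qHTS luciferase splicing reporter: luminescence rises when SMN2 exon 7 is included in transfected HEK293 cells. Compound exposure lasted 30-36 h at 37C, with 4.5 mM final sodium butyrate as control, followed by a ONE-Glo read.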
ELG1 repair inh: blocks ELG1-dependent DNA repair in HEK293T cells | HEK293T ELG1-luciferase reporter, luminescence, 16 h; DNA damage induced by 5-fluorouridine | Potency, µM (doses to about 46.1 µM), for inactives: at the highest dose activity change, negative = inhibition, actives largely listed as inhibitors | hit rate 2.3% among 330,000; further: on the % scale 0 is the no-effect control and ±100 the full control effect; nearly all actives have a fitted effect of over 55% in size
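Luminescence from the luciferase reporter, measured 30 min after ONE-Glo reagent at room temperature, was the read-out. Beforehand, 2,000 cells per well were exposed for 16 hr at 37 °C to 5-fluorouridine together with compound or vehicle.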
NPC1 promoter act: NPC1 promoter activation; hit rate 2.4% among 320,000; Huh7 NPC1 promoter luciferase reporter, 24 h; Potency, µM (titrated, usually from 9.22 µM), inactives show top-dose activation, usual class: activators; further: % of control where 0% means no effect; nearly all actives have a fitted effect of over 60% in size
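Stable NPC1-promoter luciferase Huh7 line; cpd (DMSO) 24 h, 37 °C, 5% CO2; Amplite luciferase reagent 10 min RT; luminescence readout. qHTS format.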
ELG1 genotox: inducers of genotoxicity in HEK293T ELG1-luciferase cells; HEK293T ELG1-luciferase reporter, luminescence, 16 h; Potency, µM (doses to about 46 µM), inactives show top-dose activity change, positive = activation, most hits filed as activators; hit rate 1.3% among 330,000; AID 504466; further: % of control where 0% means no effect; nearly all actives have a fitted effect of over 60% in size
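Luminescence read-out: rising ELG1-luciferase signal, reflecting elevated ELG1 protein under genetic stress, flags genotoxic compounds. Cells were treated for 16 hr at 37 °C before ONE-Glo detection.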
FLuc modulator: firefly luciferase modulation, counter-screen for miR-21 project; purified FLuc, Km substrates, luminescence inhibition; Potency, µM (top dose mostly 57.5 µM), without a hit: at the top dose activity change, negative = inhibition, usual class: inhibitors; AID 588342; P08659; hit rate 6.9% among 360,000;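 further: plate controls were vehicle for no effect and reference inhibitor for full effect; nearly all actives have a fitted effect of over 55% in size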
Target sequence (P08659 whole entry, looked up): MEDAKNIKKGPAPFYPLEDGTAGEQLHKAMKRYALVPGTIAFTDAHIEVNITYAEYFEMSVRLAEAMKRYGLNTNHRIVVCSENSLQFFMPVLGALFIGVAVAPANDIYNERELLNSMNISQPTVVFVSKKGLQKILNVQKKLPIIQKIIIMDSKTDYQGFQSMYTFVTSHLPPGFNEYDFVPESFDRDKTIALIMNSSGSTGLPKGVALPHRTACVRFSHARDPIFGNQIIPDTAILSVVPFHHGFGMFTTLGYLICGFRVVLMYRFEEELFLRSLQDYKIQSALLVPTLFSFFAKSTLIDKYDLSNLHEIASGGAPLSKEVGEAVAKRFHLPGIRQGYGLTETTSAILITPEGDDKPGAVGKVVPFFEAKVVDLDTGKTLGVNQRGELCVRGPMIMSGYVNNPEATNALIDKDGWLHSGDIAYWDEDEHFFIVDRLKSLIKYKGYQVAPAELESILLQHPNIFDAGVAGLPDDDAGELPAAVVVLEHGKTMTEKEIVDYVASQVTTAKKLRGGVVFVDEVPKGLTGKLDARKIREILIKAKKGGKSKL
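Biochemical qHTS of compounds, final roughly 60 µM downward over six points, against 10 nM purified firefly luciferase using Km concentrations of substrates (10 uM D-luciferin, 10 uM ATP) in Tris acetate pH 7.5 buffer; luminescence output.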
* hit, by the source's call; [ ] = remark or other dose. The call rests on the fitted dose curve; in most records, active means well fitted curve in the direction sought with a large enough effect; inconclusive means small, poorly fitted or top-dose-only effect, or another doubt; inactive means no such curve, though single readings can be large; an effect the other way counts as inactive or inconclusive. Potency means the concentration at half of the fitted maximal effect.

`Cc1cc(C(=O)CN2C(=O)NC3(CCCCC3C)C2=O)c(C)n1Cc1cccs1` (centres undefined) gave Rab9 prom act 2.8µM*, SMN2 splice up 16µM*, ELG1 repair inh inconclusive, NPC1 promoter act 4µM*, ELG1 genotox inconclusive and FLuc modulator 6.7µM*.
`Cc1ccc(CSc2nc3cccnc3n2Cc2ccc(C(=O)NCCc3cccs3)cc2)cc1` gave FLuc modulator 0.43µM*.
`CCNC(=O)CC1SC(=Nc2cccc3ccccc23)N(C)C1=O` (centres undefined) gave Rab9 prom act 1%, SMN2 splice up 10%, ELG1 repair inh 14%, NPC1 promoter act -7%, ELG1 genotox 3% and FLuc modulator 0%.
O=C(CN1CCCN(Cc2ccccc2Cl)S1(=O)=O)NCc1ccccc1 was read as FLuc modulator 0%.
`COc1ccc(NC(=O)C(C)Sc2cc(-c3ccccc3)nc(C)n2)cc1Cl` (centres undefined) gave FLuc modulator 1%.
Screening CCOc1ccc(-c2cc(NC(=O)Nc3ccccc3Cl)c(C(=O)OC)s2)cc1 returned SMN2 splice up 29% and FLuc modulator 8.5µM*.
CCOC(=O)c1cnc2c(C)c(Cl)ccc2c1Nc1ccc(N2CCOCC2)cc1 was read as SMN2 splice up 5% and FLuc modulator 0%.
Screening CCOc1ccc(NC(=O)C2CCCN(c3ccc(Sc4ccc(C)cc4)nn3)C2)cc1 (centres undefined) returned SMN2 splice up -16% and FLuc modulator 5%.
CCn1c(C)nc2cc(C(=O)NNC(=S)Nc3ccccc3OC)ccc21 was read as Rab9 prom act inconclusive, ELG1 repair inh inconclusive, NPC1 promoter act 24%, ELG1 genotox 10% and FLuc modulator 19µM*.
Screening O=C(CSc1ccccc1C(=O)O)c1ccc(Cl)cc1 returned Rab9 prom act 4µM*, ELG1 repair inh inconclusive, NPC1 promoter act 4µM*, ELG1 genotox inconclusive and FLuc modulator 11µM*.
For CCc1cc(=S)n2c([nH]c3ccccc32)c1C#N the results were Rab9 prom act -8%, ELG1 repair inh inconclusive, NPC1 promoter act 0%, ELG1 genotox -17% and FLuc modulator 24µM*.
For Cc1cc(C)n(-c2ccc(C(=O)Nc3ccc(S(=O)(=O)N(C)C)cc3)cc2)n1 the results were Rab9 prom act 0%, SMN2 splice up -68%, ELG1 repair inh inconclusive, NPC1 promoter act -2%, ELG1 genotox -7% and FLuc modulator 4%.
For COc1ccc(NC(=O)CSc2nc3c(oc4ccccc43)c(=O)n2-c2ccc(C)c(C)c2)cc1 the results were SMN2 splice up -2% and FLuc modulator -8%.
Cn1/c(=N\NC(=O)c2ccccc2Cl)sc2ccccc21 was read as Rab9 prom act inconclusive, SMN2 splice up inconclusive, ELG1 repair inh inconclusive, NPC1 promoter act inconclusive, ELG1 genotox -3% and FLuc modulator 17µM*.
Screening CC1CCc2c(sc(NC(=O)Cn3nnc(-c4ccc(C(F)(F)F)cc4)n3)c2C#N)C1 (centres undefined) returned SMN2 splice up -5% and FLuc modulator inconclusive.
`COc1ccc2[nH]c(C(=O)N3CCN(Cc4ccccc4)CC3)cc2c1OC` gave Rab9 prom act 4%, ELG1 repair inh 17%, NPC1 promoter act 1%, ELG1 genotox 6% and FLuc modulator 15µM*.
Screening CC(C)(C)CC(C)(C)c1cc(O)c(O)c(CN2CCCCC2)c1 returned SMN2 splice up -7%[9.22 µM].
